In ChEMBL document CHEMBL1157539, “Thousands of chemical starting points for antimalarial lead identification” (Nature, 2010):

These compounds were tested on Plasmodium falciparum (assay: GSK_TCMDC: Inhibition of Plasmodium falciparum Dd2 in whole red blood cells, using parasite LDH activity as an index of growth. Test compounds present at 2uM).
Assay type: functional
Compound `Brc1ccc(Nc2nc3ccccc3nc2Nc2ccc(Br)cc2)cc1` has an Inhibition of 100%.
With `COc1ccccc1C1CCN(C2CCC(NC(=O)/C=C/c3cc(F)cc(F)c3)CC2)CC1` (stereo unspecified) the Inhibition was 15%.
For `Cc1ccc(CCOCCCCCNCC(O)c2cc(Cl)c(N)c(Cl)c2)cc1` (stereo unspecified), the Inhibition was 98%.
`Cc1cc(NC(=O)c2cccs2)ccc1OC1CCN(Cc2ccc(F)cc2)CC1.O=C(O)C(F)(F)F` showed an Inhibition of 92%.
With `CN(CCS(C)(=O)=O)Cc1ccc(-c2ccc3ncnc(Nc4ccc(OCc5cccc(F)c5)c(Cl)c4)c3c2)o1.Cc1ccc(S(=O)(=O)O)cc1` the Inhibition was 65%.
Work on `CC(C)NCc1ccc(-c2ccc(NC(=O)c3ccc(C#N)cc3)cc2)cc1.O=C(O)C(F)(F)F` yielded an Inhibition of 0%.
`COc1ccc(CNCc2ccc(-c3ccc(-c4nc5ccccc5[nH]4)cc3)cc2)cc1.O=C(O)C(F)(F)F` gave an Inhibition of 89%.
`CCCC(CNCc1cccc(C)c1)CNc1cc(=O)c2ccccc2[nH]1` (stereo unspecified) was tested, and the Inhibition was 89%.
Compound `COc1ccc(-c2nc3c(N)nc(N)nc3nc2-c2ccccc2Cl)cc1.COc1ccc(-c2nc3nc(N)nc(N)c3nc2-c2ccccc2Cl)cc1.Cl` has an Inhibition of 0%.
With `O=C(Nc1ccccc1Cc1ccccc1)c1ccccc1[N+](=O)[O-]` the Inhibition was 59%.
Work on `CC(=O)Nc1cccc(CN(Cc2ccc(-c3ccc(CNCc4cccnc4)cn3)cc2)C(=O)Cc2cccnc2)c1.O=C(O)C(F)(F)F` yielded an Inhibition of 65%.
Compound `Cc1cc(C(F)(F)F)n2nc(C3CCN(Cc4cc(C)c(O)c(C)c4)C3)cc2n1.O=C(O)CC(O)(CC(=O)O)C(=O)O` (stereo unspecified) has an Inhibition of 99%.
`COc1ccc(N2CCN(CCCOc3ccc(NC(=O)c4cc(Cl)cc(Cl)c4)cc3)CC2)c(OC)c1` showed an Inhibition of 41%.
Work on `Cl.N=C(NCCc1ccc(Cl)c(Cl)c1)c1ccc2ccccc2c1` yielded an Inhibition of 29%.
In the case of `O=C(NC1CCCCCC1)C1CCCN(C(=O)c2ccc(O)c(-c3ccc(Cl)c(Cl)c3)c2)C1` (stereo unspecified), the Inhibition is reported as 21%.
For `COc1ccccc1C(=O)C1CCCN(C(=O)c2ccccc2C(F)(F)F)C1` (stereo unspecified), the Inhibition was 84%.
Work on `Cc1cc(-c2c[nH]c3ncc(-c4cccc5ncccc45)cc23)ccc1C(=O)O.O=C(O)C(F)(F)F` yielded an Inhibition of 77%.
In the case of `Cc1ccc(NC(=O)c2ccc3ncccc3c2)cc1OC1CCN(Cc2ccc(F)cc2)CC1.O=C(O)C(F)(F)F`, the Inhibition is reported as 22%.
With `O=C(Cn1c(CCc2cccc(F)c2F)nc(=O)c2ccccc21)N(Cc1ccc(-c2ccc(C(F)(F)F)cc2)cc1)C1CCN(C2CCSCC2)CC1.O=C(O)C(O)C(O)C(=O)O` the Inhibition was 93%.
With `Cc1cn(CC(=O)Nc2cccc(-c3cccc(-c4nc5cccc(C)c5[nH]4)c3)c2)c(=O)[nH]c1=O` the Inhibition was 100%.
In the case of `Cc1nc(O)c2c(ccc3ccc(CN(C)c4ccc(C(=O)N[C@@H](CCC(=O)O)C(=O)O)cc4)cc32)n1`, the Inhibition is reported as 27%.
`CC(C)COc1ccc(Cl)cc1Cc1ccc(-c2nc3ccc(Br)cc3[nH]2)o1.Cl` showed an Inhibition of 75%.
`CC1SC(=S)NC1C(=O)O` (stereo unspecified) showed an Inhibition of 0%.
`COc1ccc(C2CC(=O)C3=C(C2)NC(C)=C(C(=O)OC(C)C)C3c2ccccc2F)cc1OC` (stereo unspecified) gave an Inhibition of 99%.
Work on `O=C(O)C(F)(F)F.O=S(=O)(NCCN1CCCC1)c1ccc(-c2cccc(CNC3Cc4ccccc4C3)c2)cc1` yielded an Inhibition of 57%.
`COc1ccc(NC(=O)/C=C/c2ccccc2Cl)cc1OCCN1CCC(N(C)C)CC1` gave an Inhibition of 19%.

These compounds were tested on HepG2 (assay: GSK_TCMDC: Percent inhibition of human HepG2 cell line. Test compounds present at 10uM.).
Assay type: functional
In the case of `COc1cccc(-c2cccc(CNC3CCN(CC4Cn5c(=O)ccc6ccc(F)c4c65)CC3)c2)c1.O=C(O)C(F)(F)F` (stereo unspecified), the Inhibition is reported as 23%.
With `CN(CCN(C)C(=O)NCc1ccccc1)C(=O)NCc1ccccc1` the Inhibition was 2%.
`Nc1cccc(CNCc2cccc(-c3csc(-c4nc5ccccc5[nH]4)c3)c2)c1.O=C(O)C(F)(F)F` was tested, and the Inhibition was 13%.
With `Fc1ccc2[nH]c3c(NCCN4CCCCC4)ncnc3c2c1` the Inhibition was 24%.
Compound `CC(=NNC(N)=O)C1=C(O)C(c2ccccc2)N(C2CCCCC2)C1=O` (stereo unspecified) has an Inhibition of 59%.
For `Cc1cc(Nc2ncc(Cl)c(Nc3ccccc3C(N)=O)n2)n[nH]1`, the Inhibition was 70%.
`Nc1nccc2ccc(-c3ccc4ncccc4c3)cc12.O=C(O)C(F)(F)F` gave an Inhibition of 97%.
In the case of `CN1CCN(C(C(=O)NCc2cc(Cl)cc(Cl)c2)c2ccc(Nc3cccc(C(F)(F)F)c3)cc2)CC1` (stereo unspecified), the Inhibition is reported as 49%.
Compound `COc1cc(NCCCNC(=O)c2cc3c(Cl)cc(Cl)cc3[nH]2)nc2ccccc12` has an Inhibition of 96%.
`CC[C@H](NC(=O)c1c(CN2CCC(N3CCCCC3)CC2)c(-c2ccccc2)nc2cc(O)ccc12)c1ccccc1` gave an Inhibition of 15%.
`CCN(CC)CCN(Cc1ccc(-c2ccc(C(F)(F)F)cc2)cc1)C(=O)Cn1c(SCc2ccc(F)cc2)nc(=O)c2ccccc21.O=C(O)C(O)C(O)C(=O)O` showed an Inhibition of 47%.
For `Clc1ccc2c(NN=Cc3cccs3)ccnc2c1`, the Inhibition was 0%.
Compound `Clc1ccccc1CNc1noc(-c2sccc2Br)n1` has an Inhibition of 0%.
`CCC(C)CN1C(=O)C(c2ccccc2)(c2ccccc2)N=C1N.O=CO` (stereo unspecified) showed an Inhibition of 11%.
`Brc1ccc(Nc2nc3ccccc3nc2Nc2ccc(Br)cc2)cc1` showed an Inhibition of 18%.
For `COc1ccccc1C1CCN(C2CCC(NC(=O)/C=C/c3cc(F)cc(F)c3)CC2)CC1` (stereo unspecified), the Inhibition was 45%.
In the case of `Cc1ccc(CCOCCCCCNCC(O)c2cc(Cl)c(N)c(Cl)c2)cc1` (stereo unspecified), the Inhibition is reported as 10%.
With `Cc1cc(NC(=O)c2cccs2)ccc1OC1CCN(Cc2ccc(F)cc2)CC1.O=C(O)C(F)(F)F` the Inhibition was 7%.
`CN(CCS(C)(=O)=O)Cc1ccc(-c2ccc3ncnc(Nc4ccc(OCc5cccc(F)c5)c(Cl)c4)c3c2)o1.Cc1ccc(S(=O)(=O)O)cc1` showed an Inhibition of 25%.
Compound `CC(C)NCc1ccc(-c2ccc(NC(=O)c3ccc(C#N)cc3)cc2)cc1.O=C(O)C(F)(F)F` has an Inhibition of 23%.
Work on `COc1ccc(CNCc2ccc(-c3ccc(-c4nc5ccccc5[nH]4)cc3)cc2)cc1.O=C(O)C(F)(F)F` yielded an Inhibition of 63%.
For `CCCC(CNCc1cccc(C)c1)CNc1cc(=O)c2ccccc2[nH]1` (stereo unspecified), the Inhibition was 0%.
In the case of `COc1ccc(-c2nc3c(N)nc(N)nc3nc2-c2ccccc2Cl)cc1.COc1ccc(-c2nc3nc(N)nc(N)c3nc2-c2ccccc2Cl)cc1.Cl`, the Inhibition is reported as 45%.
With `O=C(Nc1ccccc1Cc1ccccc1)c1ccccc1[N+](=O)[O-]` the Inhibition was 0%.
`CC(=O)Nc1cccc(CN(Cc2ccc(-c3ccc(CNCc4cccnc4)cn3)cc2)C(=O)Cc2cccnc2)c1.O=C(O)C(F)(F)F` was tested, and the Inhibition was 0%.
`Cc1cc(C(F)(F)F)n2nc(C3CCN(Cc4cc(C)c(O)c(C)c4)C3)cc2n1.O=C(O)CC(O)(CC(=O)O)C(=O)O` (stereo unspecified) was tested, and the Inhibition was 34%.
For `COc1ccc(N2CCN(CCCOc3ccc(NC(=O)c4cc(Cl)cc(Cl)c4)cc3)CC2)c(OC)c1`, the Inhibition was 38%.
`Cl.N=C(NCCc1ccc(Cl)c(Cl)c1)c1ccc2ccccc2c1` was tested, and the Inhibition was 60%.
Work on `O=C(NC1CCCCCC1)C1CCCN(C(=O)c2ccc(O)c(-c3ccc(Cl)c(Cl)c3)c2)C1` (stereo unspecified) yielded an Inhibition of 5%.
With `COc1ccccc1C(=O)C1CCCN(C(=O)c2ccccc2C(F)(F)F)C1` (stereo unspecified) the Inhibition was 0%.
`Cc1cc(-c2c[nH]c3ncc(-c4cccc5ncccc45)cc23)ccc1C(=O)O.O=C(O)C(F)(F)F` gave an Inhibition of 31%.
In the case of `Cc1ccc(NC(=O)c2ccc3ncccc3c2)cc1OC1CCN(Cc2ccc(F)cc2)CC1.O=C(O)C(F)(F)F`, the Inhibition is reported as 6%.
Work on `O=C(Cn1c(CCc2cccc(F)c2F)nc(=O)c2ccccc21)N(Cc1ccc(-c2ccc(C(F)(F)F)cc2)cc1)C1CCN(C2CCSCC2)CC1.O=C(O)C(O)C(O)C(=O)O` yielded an Inhibition of 97%.
`Cc1cn(CC(=O)Nc2cccc(-c3cccc(-c4nc5cccc(C)c5[nH]4)c3)c2)c(=O)[nH]c1=O` showed an Inhibition of 2%.
Work on `Cc1nc(O)c2c(ccc3ccc(CN(C)c4ccc(C(=O)N[C@@H](CCC(=O)O)C(=O)O)cc4)cc32)n1` yielded an Inhibition of 42%.
`CC(C)COc1ccc(Cl)cc1Cc1ccc(-c2nc3ccc(Br)cc3[nH]2)o1.Cl` showed an Inhibition of 19%.
For `CC1SC(=S)NC1C(=O)O` (stereo unspecified), the Inhibition was 3%.
In the case of `COc1ccc(C2CC(=O)C3=C(C2)NC(C)=C(C(=O)OC(C)C)C3c2ccccc2F)cc1OC` (stereo unspecified), the Inhibition is reported as 14%.
For `O=C(O)C(F)(F)F.O=S(=O)(NCCN1CCCC1)c1ccc(-c2cccc(CNC3Cc4ccccc4C3)c2)cc1`, the Inhibition was 55%.
Compound `COc1ccc(NC(=O)/C=C/c2ccccc2Cl)cc1OCCN1CCC(N(C)C)CC1` has an Inhibition of 18%.
